# Assay results: PubChem BioAssay AID1851 (National Center for Advancing Translational Sciences (NCATS), 2009)
# The whole screen tested about 16,000 compounds, of which about 4,000 (25%) were called active. Roughly 26% stayed inconclusive and do not appear here. Only a sample is shown. Values without a mark were called inactive. Calls come from the whole dose curve; as a rule, active = well fitted curve in the direction sought with a large enough effect; inconclusive = small, poorly fitted or top-dose-only effect, or effect the other way; inactive = no such curve, though single readings can be large or run the other way.
# Biological target: Cytochrome P450 2C9 (Homo sapiens) (UniProt P11712)
# Sequence (P11712 whole entry, looked up): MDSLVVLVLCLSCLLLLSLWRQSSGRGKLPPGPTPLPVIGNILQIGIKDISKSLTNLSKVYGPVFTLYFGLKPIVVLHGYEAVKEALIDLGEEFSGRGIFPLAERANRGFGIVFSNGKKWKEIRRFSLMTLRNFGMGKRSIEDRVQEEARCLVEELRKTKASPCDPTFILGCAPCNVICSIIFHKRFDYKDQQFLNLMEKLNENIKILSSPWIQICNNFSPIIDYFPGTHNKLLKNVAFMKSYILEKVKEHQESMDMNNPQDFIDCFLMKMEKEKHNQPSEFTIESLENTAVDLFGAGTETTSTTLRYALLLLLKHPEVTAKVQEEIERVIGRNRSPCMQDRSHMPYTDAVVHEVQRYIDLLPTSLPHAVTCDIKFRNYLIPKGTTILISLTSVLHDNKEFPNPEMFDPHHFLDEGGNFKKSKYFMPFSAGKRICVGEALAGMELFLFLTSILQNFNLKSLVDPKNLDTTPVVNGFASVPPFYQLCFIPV
# Assay: Cytochrome panel assay with activity outcomes
# Conditions: recombinant CYP, pro-luciferin dealkylation, luminescence, p450-cyp2c9; series mostly up to 57.1 µM; activity, negative = inhibition: at the top concentration
# % is set by controls: 0 for no effect and ±100 for the full control effect.
SMILES,"activity, negative = inhibition",AC50
Cc1cccc(C(=O)N2CCN(c3ccc([N+](=O)[O-])c(NCc4ccco4)c3)CC2)c1,,3.55 µM (active)
CCOc1ccc(OCC)c(-c2c(=O)n(OCc3ccc(C(C)(C)C)cc3)c3ccccc3[n+]2[O-])c1,,6.31 µM (active)
C=CCOc1ccc2cccc(/C=N/NC(=O)c3cc4cc([N+](=O)[O-])ccc4s3)c2c1,-31.2%,
COc1cccc(Nc2ncc3nc(C)c(=O)n(C)c3n2)c1,-11.4%,
S=C(S)O[C@@H]1C[C@@H]2C[C@H]1[C@@H]1CCC[C@H]21,,3.98 µM (active)
COc1ccccc1-c1nccc(NCc2cccc(C)c2)n1,-8.67% [at 2.29 µM],
COC(=O)c1[nH]c2ccc(Br)cc2c1NC(=O)CN1CCCc2ccccc21,,0.891 µM (active)
Cc1noc(C)c1C(=O)N1CCC[C@@]2(CCN(c3ncccn3)C2)C1,-5.51%,
CCCCOC(OCCCC)[C@H](O)CSc1ccc2ccccc2c1,,2 µM (active)
O=C(O)[C@H]1C[C@@H](CP(=O)(O)O)CCN1,-28.6%,
O=C(O)c1cccc(OCCO)c1,-19% [at 11.4 µM],
CN(C)c1ncnc2ccc(-c3ccccc3C#N)cc12,-7.24% [at 2.29 µM],
O=C(c1ccncc1)N1CCC2(CC1)CN(c1ccc(-c3ccccc3)cc1)C2,-20.9%,
COC(=O)C/C=C\[C@@H](C)[C@@H](/C=N\O[C@@H](C)CN1CCCCc2nc(C)c(C)cc21)NS(=O)(=O)c1ccc(C)cc1,-13.5% [at 11.4 µM],
c1ccc2c(c1)nnn2CN1CCOCC1,15.8% [at 11.4 µM],
CNC(=O)[C@H]1O[C@H](n2cnc3c(NCc4cccc(I)c4)ncnc32)[C@@H](O)[C@@H]1O,26.3%,
O=C(NCCc1ccc(Cl)cc1)Nc1cccc(Cl)c1,,3.98 µM (active)
O=C(c1cnccn1)N1CCC2(CC1)CN(c1ccccn1)C2,3.85%,
O=P(O)(O)O[C@@H]1O[C@H](CO)[C@@H](O)[C@H](O)[C@@H]1O,8.79% [at 11.4 µM],
CSc1nncn1/N=C/c1ccc2c(c1)OCO2,-11.2%,
O=C(Nc1ccccc1)N1CCC2(CC1)CCN(C(=O)c1ccco1)CC2,-7.61%,
COC(=O)[C@@]1(Cc2ccc(F)cc2)[C@H]2c3cc(C(=O)N4CCCC4)n(CCN4CNCC4=O)c3C[C@H]2CN1C(=O)c1ccccc1,,7.94 µM (active)

SMILES,"activity, negative = inhibition",AC50
O=C(Nc1ccc(OC(=O)c2cccnc2)cc1)c1cccnc1,-16.9%,
Cn1nc(C(=O)NC2CCCCC2)c2ccccc2c1=O,,7.94 µM (active)
CCCCC1(C)NC(=O)c2c(C)sc(C(=O)OCC)c2N1 (centres undefined),,0.282 µM (active)
Nc1ccccc1C(=O)/C=C\c1ccc2c(c1)OCO2,-29.2% [at 11.4 µM],
O=C(COc1ccc2ccccc2c1)Nc1ccc(Cc2ccncc2)cc1,,0.316 µM (active)
C[C@@H](c1ccccc1)N1C(=O)[C@@H]2[C@H]3C(=CC[C@H]2C1=O)C(=O)[C@H]1O[C@H]1[C@H]3O,-6.91% [at 11.4 µM],
CCOC(=O)c1oc2ccccc2c1NC(=O)c1ccc(S(=O)(=O)N(C)C)cc1,,0.562 µM (active)
N=C(N)SCCc1ccc(CCSC(=N)N)cc1,12.5%,
Cc1noc(C)c1-c1ccc2ncnc(NCc3cccnc3)c2c1,-6.6% [at 2.29 µM],
COc1ccc(-c2nc3cnc(OC)nc3n(-c3ccc(OC)cc3)c2=O)cc1,4.24%,
CS(=O)(=O)N1CCC2(CCCN(c3ccccn3)C2)CC1,-16.9%,
COc1ccc(-c2nc3cnc(Nc4cccc(OC)c4)nc3n(CCC#N)c2=O)cc1,4.66%,
O=C(CCN1C(=O)S/C(=C\c2ccccc2)C1=O)Nc1ccc(S(=O)(=O)Nc2nccs2)cc1,,1.58 µM (active)
Cc1o[nH]c(=O)c1CC[C@H](N)C(=O)O,,10 µM (active)
N#CCCn1c(=O)c(-c2ccc(F)cc2)nc2cnc(OCc3ccccc3)nc21,7.08%,
CCN(C(=O)c1cnc(N2CCN(c3ncccn3)CC2)c2ccccc12)c1cccc(Cl)c1,,3.16 µM (active)
O=C(Cn1c(C(F)(F)F)nc2ccccc21)c1ccc(F)cc1,,3.55 µM (active)
COc1ccc2c3c([nH]c2c1)[C@H]1C[C@@H]2[C@@H](C[C@@H](O)[C@H](OC)[C@H]2C(=O)O)CN1CC3,4.43% [at 11.4 µM],
CC1CCCN(CCCNC(=O)C2CC(=O)N(c3ccc(F)c(Cl)c3)C2)C1 (centres undefined),17.6%,
COc1ccc(CSc2nnnn2C)cc1[N+](=O)[O-],-23.5%,
Cc1cc2[nH]c(=O)c3ccccc3n2n1,-17.6%,
Cc1cc(N2CCN(c3nc4ccccc4s3)CC2)n2ncnc2n1,4.71%,

SMILES,"activity, negative = inhibition",AC50
CCc1ccc(OCC(=O)NNC(=O)CSc2ncnc3sc(C)c(C)c23)cc1,13.8%,
CC1=CC(=O)CC(C)(C)[C@]1(O)/C=C\C(C)=C\C(=O)O,9.93% [at 11.4 µM],
CCCCCCCCCCCCCCCC(=O)C(F)(F)F,20.8%,
CC1=NC(C)(C)Cc2ccccc21,-5.09%,
COC(=O)C(Cc1c[nH]c2ccccc12)NC(=O)C(C)C (centres undefined),-33.5%,
O=C(CN1CCN(Cc2ccccc2)CC1)c1ccc(Br)cc1,-28.3%,
CCOc1ccc(OCC)c(-c2c(=O)n(OCc3ccccc3C(=O)OC)c3ccccc3[n+]2[O-])c1,,14.1 µM (active)
COc1ccccc1-c1nc(NCc2cccs2)c2ccccc2n1,7.82% [at 2.29 µM],
CC(C)CN1CCC2(CC1)CCN(C(=O)c1cccc(F)c1)CC2,0.497%,
CN1CCCN(C2C3CC4CC(C3)CC2C4)CC1 (centres undefined),-1.21%,
COC(=O)C1(CC(C)C)C=C2C(=C(C(C)C)C(=O)C2C)CN1 (centres undefined),,12.6 µM (active)
Cc1cc(C)c2c(SCc3ccc(Cl)cc3Cl)nc(N)nc2n1,-3.34% [at 11.4 µM],
N[C@@H](CCCP(=O)(O)O)C(=O)O,-6.04%,
Cc1cc2nc(C3CCCN(C(=S)Nc4ccccc4)C3)[nH]c2cc1C (centres undefined),-19%,
CCc1ccc(-c2ccc(C(=O)C(F)(F)F)[nH]2)cc1,-28.7%,
CCCCCC(=O)N1CCCC(c2nc(-c3ccc(OC)cc3)no2)C1 (centres undefined),,3.55 µM (active)
CN(Cc1ccco1)c1cc(-c2ccc3c(c2)OCO3)ncn1,-13% [at 2.29 µM],
O=C(O)[C@@H]1[C@@H](C(=O)Nc2ccccc2)[C@@H]2C=C[C@@H]1O2,12.3% [at 11.4 µM],
C[C@@H](C(=O)NCCc1c[nH]c2ccccc12)[C@@H]1C[C@@]1(C)[C@@H](NC(=O)OCc1ccccc1)c1ccccc1,,2.51 µM (active)
CC(C)(C)c1nnc(NC(=O)c2cc(-c3ccccc3)nc3ccccc23)s1,,7.08 µM (active)
